{"source": "PubChem BioAssay (Tox21)", "note": "Results filed as inconclusive are left out. Active and inactive are the calls of the source. The call rests on the fitted dose curve; in most records, active means well fitted cell-killing curve with a large enough effect in the repeat runs; inconclusive means weak or mixed curves, or effect the other way; inactive means no such curve, though single readings can be large or run the other way. On the % scale 0 is the no-effect control and ±100 the full control effect; potency means the concentration at half of the fitted maximal effect."}
{"test": "qHTS assay to identify small molecule agonists of the estrogen receptor alpha (ER-alpha) signaling pathway in the presence of an antagonist - cell viability counter screen (AID 1259386);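 further: cells exposed to compounds for 22 h at 37 °C before the viability read; nearly all actives have a fitted effect of over 30% in size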", "conditions": "VM7Luc4E2 viability, CellTiter-Fluor fluorescence, 22 h; series mostly up to 92.4 µM; activity change, negative = cytotoxicity: at the top concentration", "description": "National Center for Advancing Translational Sciences [NCATS]\nNIH Chemical Genomics Center [NCGC]\nU.S. Environmental Protection Agency [EPA]\nNational Institutes of Environmental Health Sciences [NIEHS]\nNational Toxicology Program [NTP]\nU.S. Food and Drug Administration [FDA]\nEstrogen receptor (ER), a member of nuclear hormone receptor plays an important role in development, metabolic homeostasis and reproduction. Two subtypes of ER, ER-alpha and ER-beta, have similar expression patterns with some uniqueness in both types. Endocrine disrupting chemicals (EDCs) and their interactions with steroid hormone receptors like ER causes disruption of normal endocrine function. Therefore, it is important to understand the effect of environmental chemicals in ER signaling pathway. For identifying ER agonists, VM7Luc4E2 cell line has been used in the current assay.\nVM7Luc4E2 cell line (provided by Denison MS, University of California) endogenously expresses full-length ER-alpha and is stably transfected with a plasmid containing four estrogen responsive elements (ERE) upstream of a luciferase reporter gene. This current screening for measuring luciferase reporter gene activity using VM7Luc4E2 cells against Tox21 10K library collection is a confirmation study on agonist mode screening in presence of ER-antagonist (ICI-182,780) at 10.0nM final concentration. The cytotoxicity of the compounds was tested in parallel by measuring the cell viability using CellTiter-Fluor assay system (Promega, Madison, WI) in the same wells.\nTox21 Assay Protocol Summary:\nVM7Luc4E2 cells were cultured in phenol red free assay medium containing 10% charcoal stripped FBS for 5 days prior to the assay. The cells were dispensed at 4,000 cells in 4uL of assay medium per well into white wall/solid-bottom 1536-well plates (Corning Life Sciences, Corning, NY) using a Multidrop Combi (Thermo Fisher Scientific Inc., Waltham, MA) dispenser. After the assay plates were incubated at 37C and 5% CO2 for 24hr, 1uL of 10.0nM (final concentration) ICI-182,780 or assay buffer was added using two separate tips of Flying Reagent Dispenser (FRD, Aurora Discovery, San Diego, CA). Then 23nL of compounds dissolved in DMSO at 15 concentrations and positive controls or DMSO only was transferred to the assay plates by a Pintool station (Wako, San Diego, CA). The assay plates were incubated at 37C and 5% CO2 for 22hr. After 21hr incubation at 37C, 1uL/well CellTiter-Fluor reagent (Promega Corporation, Madison, WI) was added to each well using FRD and after 1hr incubation at 37C and 5% CO2, the fluorescence signal was measured on ViewLux plate reader (PerkinElmer, Shelton, CT)."}
{"compound": "CCOC(=O)c1ccccc1C", "activity change, negative = cytotoxicity": "-0.483% (inactive)"}
{"compound": "C=CCCCCCCCCCCCCCCCC", "activity change, negative = cytotoxicity": "-0.26% [at 8.39 µM] (inactive)"}
{"compound": "CCCCCCCCCCCC(=O)[O][Sn]([CH2]CCC)([CH2]CCC)[O]C(=O)CCCCCCCCCCC", "activity change, negative = cytotoxicity": "4.07% [at 42.5 µM] (inactive)"}
{"compound": "O=C(CCCCCCCCC#CI)Oc1ccccc1", "activity change, negative = cytotoxicity": "-0.314% [at 42.5 µM] (inactive)"}
{"compound": "CC1=C(C=O)C(C)(C)CCC1", "activity change, negative = cytotoxicity": "3.06% (inactive)"}
{"compound": "CC(C)CCCCCCOC(=O)CCCCC(=O)OCCCCCCC(C)C", "activity change, negative = cytotoxicity": "5.32% (inactive)"}
{"compound": "COc1ccc(CCC(=O)c2c(O)cc(O[C@@H]3O[C@H](CO)[C@@H](O)[C@H](O)[C@H]3O[C@@H]3O[C@@H](C)[C@H](O)[C@@H](O)[C@H]3O)cc2O)cc1O", "activity change, negative = cytotoxicity": "-4.82% (inactive)"}
{"compound": "Fc1c(F)c(F)c(Br)c(F)c1F", "activity change, negative = cytotoxicity": "1.45% (inactive)"}
{"compound": "CC(C)(C)C(=O)C(Oc1ccc(Cl)cc1)n1ccnc1", "note": "(stereo not given)", "activity change, negative = cytotoxicity": "-3.87% [at 42.5 µM] (inactive)"}
{"compound": "O=C(N[C@@H](c1ccccc1)[C@@H]1CCCCN1)c1cccc(C(F)(F)F)c1Cl", "activity change, negative = cytotoxicity": "9.23% (inactive)"}
{"compound": "COc1cc2[nH]c(=O)[nH]c(=O)c2cc1OC", "activity change, negative = cytotoxicity": "0.726% [at 42.5 µM] (inactive)"}
{"compound": "O=C(CCCN1CCC(O)(c2ccc(Br)cc2)CC1)c1ccc(F)cc1", "activity change, negative = cytotoxicity": "-0.739% [at 42.5 µM] (inactive)"}
{"compound": "Nc1nc(Cl)nc2c1ncn2[C@@H]1O[C@H](CO)[C@@H](O)[C@@H]1F", "activity change, negative = cytotoxicity": "1.71% [at 42.5 µM] (inactive)"}
{"compound": "CCCc1c(OCCCOc2ccc(OCC(=O)O)cc2)ccc(C(C)=O)c1O", "activity change, negative = cytotoxicity": "0.228% (inactive)"}
{"compound": "CN(C)CCOC1=Cc2ccccc2Sc2ccc(Cl)cc21", "activity change, negative = cytotoxicity": "-1.57% [at 42.5 µM] (inactive)"}
{"compound": "CCNC(=O)N1CCN(CCCC(c2ccc(F)cc2)c2ccc(F)cc2)CC1", "Potency": "23.7 µM (active)"}
{"compound": "CC(=O)[C@H]1CC[C@H]2[C@@H]3C[C@H](C)C4=CC(=O)CC[C@]4(C)[C@H]3[C@@H](O)C[C@]12C", "activity change, negative = cytotoxicity": "3.65% [at 42.5 µM] (inactive)"}
{"compound": "Cc1cc(O)c2c(O)c3c(O)cccc3cc2c1", "activity change, negative = cytotoxicity": "-6.92% [at 42.5 µM] (inactive)"}
{"compound": "O=C(O)c1cccnc1C(=O)O", "activity change, negative = cytotoxicity": "3.99% (inactive)"}
{"compound": "C/C(=N/NC(=O)c1ccncc1)C(=O)O", "activity change, negative = cytotoxicity": "5.1% [at 42.5 µM] (inactive)"}
{"compound": "C(=C\\c1ccccc1)/CN1CCN(C(c2ccccc2)c2ccccc2)CC1", "activity change, negative = cytotoxicity": "-2.64% [at 42.5 µM] (inactive)"}
{"compound": "CC(=O)N(c1onc(C)c1C)S(=O)(=O)c1ccc(N)cc1", "activity change, negative = cytotoxicity": "4.43% [at 42.5 µM] (inactive)"}
{"compound": "CCCCC(CC)COC(=O)COc1ccc(Cl)cc1C", "note": "(stereo not given)", "activity change, negative = cytotoxicity": "2.01% (inactive)"}
{"compound": "c1cc[c]([Bi]([c]2ccccc2)[c]2ccccc2)cc1", "activity change, negative = cytotoxicity": "0.303% (inactive)"}
{"compound": "COC(=O)[C@@H]1CC2=CC(=O)CC[C@]2(C)[C@@]23O[C@@H]2C[C@@]2(C)[C@@H](CC[C@@]24CCC(=O)O4)[C@H]13", "activity change, negative = cytotoxicity": "2.28% [at 42.5 µM] (inactive)"}
{"compound": "Cc1ccc(S)cc1", "activity change, negative = cytotoxicity": "3.99% (inactive)"}
{"compound": "CCOC(=O)OCC", "activity change, negative = cytotoxicity": "-0.264% (inactive)"}
{"compound": "N#C[C@@H]1C[C@@H]2C[C@@H]2N1C(=O)[C@@H](N)C12CC3CC(CC(O)(C3)C1)C2", "activity change, negative = cytotoxicity": "0.329% [at 42.5 µM] (inactive)"}
{"compound": "COCC(O)CO", "note": "(stereo not given)", "activity change, negative = cytotoxicity": "-0.769% (inactive)"}
{"compound": "O=C(O)c1cccc(O)c1", "activity change, negative = cytotoxicity": "0.802% (inactive)"}
{"compound": "Oc1cc(O)c(Cl)cc1Cl", "activity change, negative = cytotoxicity": "0.537% (inactive)"}
{"compound": "CCCCC/C(=C\\c1ccccc1)CO", "activity change, negative = cytotoxicity": "1.03% (inactive)"}
{"compound": "CC(C)OCC1CO1", "note": "(stereo not given)", "activity change, negative = cytotoxicity": "0.806% (inactive)"}
{"compound": "C=CCNc1nc(NCC=C)nc(N2CCN(C(c3ccc(F)cc3)c3ccc(F)cc3)CC2)n1", "activity change, negative = cytotoxicity": "-2.29% [at 42.5 µM] (inactive)"}
{"compound": "COC(=O)CC(=O)C(C)(C)C", "activity change, negative = cytotoxicity": "-4.47% (inactive)"}
{"compound": "CC(C)(O)c1ccccc1CC[C@@H](SCC1(CC(=O)O)CC1)c1cccc(/C=C/c2ccc3ccc(Cl)cc3n2)c1", "activity change, negative = cytotoxicity": "6.08% [at 42.5 µM] (inactive)"}
{"compound": "CCCCCCCCCCCCCCCCBr", "activity change, negative = cytotoxicity": "0.981% [at 19 µM] (inactive)"}
{"compound": "Cc1c(C(=O)NN2CCCCC2)nn(-c2ccc(Cl)cc2Cl)c1-c1ccc(Cl)cc1", "activity change, negative = cytotoxicity": "1.17% [at 42.5 µM] (inactive)"}
{"compound": "CC(N)CN", "note": "(stereo not given)", "activity change, negative = cytotoxicity": "-5.39% (inactive)"}
{"compound": "CSc1ccc(Oc2ccc(S(N)(=O)=O)cc2CN(C)C)cc1C", "activity change, negative = cytotoxicity": "1.73% (inactive)"}
